# Records with an inconclusive call do not appear. Calls of active or inactive are those of the source. How the source made its calls: active means hit-call score of the fitted dose curve at least 0.9, where 1 is the maximum; inconclusive means response in the unintended direction; inactive means score below 0.9.
# Experiment: Tanguay_ZF_120hpf_OTIC_legacy: (Legacy) Oregon State University Tanguay Lab 120 Hour Post-fertilization zebrafish Assay for Otic Vesicle Malformation (AID 2283639)
# Description: Tanguay_ZF_120hpf_legacy is a whole embryo, multiplexed endpoint assay using zebrafish larvae exposed for 120 hours post fertilization on a 96-well plate.Tanguay_ZF_120hpf_OTIC_legacy is one of one assay component(s) measured or calculated from the Tanguay_ZF_120hpf_legacy assay. It is designed to make measurements of zebrafish development as detected with brightfield microscopy of developing zebrafish embryos.Data from the assay component Tanguay_ZF_120hpf_OTIC_legacy was analyzed into 1 assay endpoints. This assay endpoint, Tanguay_ZF_120hpf_OTIC_legacy, was analyzed in the positive analysis fitting direction relative to DMSO as the negative control and baseline of activity. Using a type of morphology reporter, gain-of-signal activity can be used to understand changes in developmentals as they relate to the whole embryo. To generalize the intended target to other relatable targets, this assay endpoint is annotated to the zebrafish development intended target family, where the subfamily is otic vesicle morphogenesis.
# Zebrafish husbandry: Tropical 5D wild-type adult zebrafish were housed in at an approximate density of 1000 per 100 gallon tank at the Sinnhuber Aquatic Research Laboratory, Oregon State University, Corvallis, OR. Each tank was kept at standard laboratory conditions of 28C on a 14-h light/10-h dark photoperiod in fish water consisting of reverse osmosis water supplemented with a commercially available salt (Instant Ocean). Spawning funnels were placed into the tanks the night prior, and embryos were collected and staged. […] Ten microliters of each row of dilution plate 2 was added to 2 exposure plates. The final DMSO concentration used was 0.64% (vol/vol). Thirty-two embryos were also exposed to 5uM trimethyltin chloride (positive control). Plates were sealed to prevent evaporation and foil covered to reduce light exposure and kept in a 28C incubator. Embryos were statically exposed until 120 hpf. At 24 hpf, embryos were assessed for photomotor response using a custom photomotor response analysis tool (PRAT) and for developmental toxicity endpoints (MO24: mortality at 24 hpf, DP: developmental progression, SM: spontaneous movement, and NC: notochord distortion). At 120 hpf, locomotor activity was measured using Viewpoint Zebralab and assessed for 18 endpoints. Zebrafish acquisition and analysis program (ZAAP), a custom program designed to inventory, acquire, and manage zebrafish data, was used to collect developmental endpoints as either present or absent (i.e., binary responses were recorded). If mortality occurred for an embryo (at either 24 or 120 hpf), the non-mortality endpoints were not measured.
Structure (SMILES),outcome,AC50
CC1(C)CCC(=Cc2ccc(Cl)cc2)C1(O)Cn1cncn1 (stereo not given),inactive,
CC1(C)C(C=C(Cl)Cl)C1C(=O)OC(C#N)c1cccc(Oc2ccccc2)c1 (stereo not given),inactive,
O=P(O)(O)CCCl,inactive,
COP(=S)(OC)SCn1nnc2ccccc2c1=O,inactive,
CC(C)Nc1nc(Cl)nc(NC(C)C)n1,inactive,
CCNC(=O)NC(=O)C(C#N)=NOC,inactive,
CCOc1nc(F)cc2nc(S(=O)(=O)Nc3c(Cl)cccc3Cl)nn12,inactive,
CNC(=O)N(C)c1nnc(C(C)(C)C)s1,inactive,
O=C1C2CC=CCC2C(=O)N1SC(Cl)(Cl)Cl (stereo not given),inactive,
CC(C)C1(C)N=C(c2ncccc2C(=O)O)NC1=O (stereo not given),inactive,
OC(c1ccc(Cl)cc1)(c1ccc(Cl)cc1)C(Cl)(Cl)Cl,inactive,
CCCCC(O)(Cn1cncn1)c1ccc(Cl)cc1Cl (stereo not given),inactive,
Cc1nc(N(C)C)nc(OC(=O)N(C)C)c1C,inactive,
CC(C)=CC1C(C(=O)OCc2coc(Cc3ccccc3)c2)C1(C)C (stereo not given),inactive,
Cc1c(COC(=O)[C@@H]2[C@H](/C=C(\Cl)C(F)(F)F)C2(C)C)cccc1-c1ccccc1,inactive,
O=C(Nc1ccccc1-c1ccc(Cl)cc1)c1cccnc1Cl,inactive,
CC(C)N1C(=O)N(c2ccccc2)CSC1=NC(C)(C)C,inactive,
CCOC(=O)C(C)OC(=O)c1cc(Oc2ccc(C(F)(F)F)cc2Cl)ccc1[N+](=O)[O-] (stereo not given),inactive,
CCSC(=O)N1CCCCCC1,inactive,
Cc1cnc(C2=NC(C)(C(C)C)C(=O)N2)c(C(=O)O)c1 (stereo not given),inactive,

Structure (SMILES),outcome,AC50
O=c1n(Cl)c(=O)n(Cl)c(=O)n1Cl,inactive,
N#Cc1c(Cl)cccc1Cl,inactive,
CS(=O)(=O)c1cc(C(F)(F)F)ccc1C(=O)c1cnoc1C1CC1,inactive,
C=C(C)CN(CC)c1c([N+](=O)[O-])cc(C(F)(F)F)cc1[N+](=O)[O-],inactive,
CC(C)N1C(=O)c2ccccc2NS1(=O)=O,inactive,
CCOP(=O)(OCC)Oc1nc(Cl)c(Cl)cc1Cl,inactive,
COc1cc(Cl)c(OC)cc1Cl,inactive,
CC(C)NC(=O)N1CC(=O)N(c2cc(Cl)cc(Cl)c2)C1=O,inactive,
Cc1ccc(N=CN(C)C=Nc2ccc(C)cc2C)c(C)c1,inactive,
CCCC(=NOCC)C1=C(O)CC(CC(C)SCC)CC1=O (stereo not given),inactive,
COc1ccc(-c2ccccc2)cc1NNC(=O)OC(C)C,inactive,
COCC(C)N(C(=O)CCl)c1c(C)csc1C (stereo not given),,8.94 µM (active)
CCCCC(C#N)(Cn1cncn1)c1ccc(Cl)cc1 (stereo not given),inactive,
CCNP(=S)(OC)O/C(C)=C/C(=O)OC(C)C (stereo not given),inactive,
CC(C)Oc1cccc(NC(=O)c2ccccc2C(F)(F)F)c1,inactive,
COC(=O)c1c(C(F)F)nc(C(F)(F)F)c(C2=NCCS2)c1CC(C)C,inactive,
Clc1cccc(C(Cl)(Cl)Cl)n1,inactive,
Nc1cnn(-c2ccccc2)c(=O)c1Cl,inactive,
Cc1cc(C)nc(Nc2ccccc2)n1,inactive,
N#CN=C1SCCN1Cc1ccc(Cl)nc1,inactive,

# Reference: PubChem BioAssay (EPA / NIEHS)
